The supplement of paper PMC6555819

Experiments:
Experiment in all cases: PBM binding z-score (relative to random genomic background probes); higher = stronger binding; sequences stand for … in GC…GCGATTGACAGCGTAGAATGAAGG
[1] = tested on: FXR:RXRa (NR concentration 270 nM, RXRa partner concentration 90 nM)
In short: (§1)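 The probes on custom Agilent 4×180K protein-binding microarrays were double-stranded, with 34-nt variable regions bearing direct-repeat seeds, single-nucleotide variants, half-site ablations and random human genomic background sequences. Incubation lasted 1 h with ligand-free nuclear receptor dimers in PBS pH 7.4, 2% milk, 0.02% Triton X-100, 1 mM DTT, 0.2 mg/mL BSA and 0.4 mg/ml salmon testes DNA. Antibodies against each partner (one per run) detected bound dimers, and fluorescence scans were regression-normalized. Binding z-scores take the random background probes as reference.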

[2] = tested on: LXRa:RXRa (NR concentration 270 nM, RXRa partner concentration 90 nM)
In short: as §1

[3] = tested on: LXRa homodimer (NR concentration 270 nM)
In short: as §1

[4] = tested on: LXRb:RXRa (NR concentration 270 nM, RXRa partner concentration 90 nM)
In short: as §1

[5] = tested on: LXRb homodimer (NR concentration 270 nM)
In short: as §1

[6] = tested on: PPARa:RXRa (NR concentration 270 nM, RXRa partner concentration 90 nM)
In short: as §1

[7] = tested on: PPARg:RXRa (NR concentration 180 nM, RXRa partner concentration 90 nM)
In short: as §1

[8] = tested on: PPARg:RXRa 270nM:90nM, anti-RXR (NR concentration 270 nM, RXRa partner concentration 90 nM)
In short: as §1

[9] = tested on: PPARg:RXRa 30nM:10nM, anti-RXR (NR concentration 30 nM, RXRa partner concentration 10 nM)
In short: as §1

[10] = tested on: PPARg:RXRa 90nM:30nM, anti-RXR (NR concentration 90 nM, RXRa partner concentration 30 nM)
In short: as §1

[11] = tested on: PPARg:RXRa DBDmut IVT, anti-RXR (DBD mutation: RXRa K156A/R161A, NR concentration 270 nM, RXRa partner concentration 90 nM)
In short: as §1

[12] = tested on: PPARg:RXRa IVT, anti-PPARg (NR concentration 270 nM, RXRa partner concentration 90 nM)
In short: as §1

[13] = tested on: PPARg DBDmut:RXRa IVT, anti-PPARg (DBD mutation: PPARg1 K132A/R137A, NR concentration 270 nM, RXRa partner concentration 90 nM)
In short: as §1

[14] = tested on: PPARg DBDmut IVT, anti-PPARg (DBD mutation: PPARg1 K132A/R137A, NR concentration 270 nM)
In short: as §1

[15] = tested on: PPARg homodimer (NR concentration 180 nM)
In short: as §1

[16] = tested on: PXR:RXRa (NR concentration 270 nM, RXRa partner concentration 90 nM)
In short: as §1

[17] = tested on: PXR homodimer (NR concentration 270 nM)
In short: as §1

[18] = tested on: RARa:RXR (NR concentration 270 nM, RXRa partner concentration 90 nM)
In short: as §1

[19] = tested on: RARa homodimer (NR concentration 270 nM)
In short: as §1

[20] = tested on: RARb:RXRa (NR concentration 270 nM, RXRa partner concentration 90 nM)
In short: as §1

Sequence | PBM binding z-score [1] | PBM binding z-score [2] | PBM binding z-score [3] | PBM binding z-score [4] | PBM binding z-score [5] | PBM binding z-score [6] | PBM binding z-score [7] | PBM binding z-score [8] | PBM binding z-score [9] | PBM binding z-score [10] | PBM binding z-score [11] | PBM binding z-score [12] | PBM binding z-score [13] | PBM binding z-score [14] | PBM binding z-score [15] | PBM binding z-score [16] | PBM binding z-score [17] | PBM binding z-score [18] | PBM binding z-score [19] | PBM binding z-score [20]
CCTACTGGGCCACGCAAGGTCATTGATTCAGTGA | 2.92 | 3.83 | 2.79 | 2.39 | -0.438 | 3.32 | 2.94 | 3.26 | 1.18 | 2.34 | 5.58 | 5.36 | 0.0336 | 0.776 | 2.02 | 4.51 | 1.84 | 3.48 | 0.546 | 2.81
TCTCGGAGGACACGAAAGGTCAGCGCTCGACATC | 3.42 | 4.26 | 2.8 | 3.54 | -0.162 | 3.88 | 1.58 | 3.31 | 2.59 | 2.86 | 2.02 | 1.8 | -0.121 | 0.158 | 3.31 | 4.36 | 0.337 | 4.86 | 1.84 | 4.42
TCTTGTAGATCAAGCTGGTTAAGAAAGCCTGAGT | -0.0681 | -0.116 | -0.611 | 0.0138 | -0.299 | 0.383 | -0.868 | 1.04 | 2.54 | 1.73 | 1.49 | 0.0134 | 0.281 | 0.0135 | -0.627 | 0.0638 | 0.0966 | -0.059 | -0.593 | -0.304
ATCTCTAGGTAGAGTTCAGTGAAAGATCGATAGA | 0.805 | 1.62 | 1.28 | 1.2 | 0.516 | 1.78 | 1.1 | 2.33 | 0.898 | 1.93 | 0.277 | 0.789 | 1.33 | 0.623 | 0.95 | 2.52 | 2.07 | 1.22 | 0.329 | 1.82
CCTACTTGGCCAAGGTCATTGATCAGTCAAAGCA | 3.65 | 4.26 | 1.93 | 3.87 | 1.21 | 4 | 1.27 | 2.15 | 0.389 | 1.41 | 1.37 | 2.08 | -0.0462 | -0.266 | 2.44 | 3.9 | 1.45 | 3.57 | 1.49 | 3.49
TTACCTAGGTGAAGGTCGTTGATCCCTCTGTAGA | 2.2 | 1.82 | -0.334 | 1.6 | -0.843 | 2.32 | 1.4 | 2.36 | 0.624 | 1.55 | 2.92 | 3.84 | 0.00137 | -0.113 | 0.298 | 1.16 | 0.136 | 1.48 | -0.66 | 1.45
CCTAGCTGGCCAATCTGGGTCACTCAAGGCTTGA | 0.656 | 0.35 | -0.714 | 0.665 | -1.32 | 2.6 | 1.43 | 1.89 | -0.389 | 1.26 | 3.93 | 4.25 | -0.85 | -1.11 | -0.162 | 0.708 | -0.934 | 1.02 | -1.02 | 1.09
CCTGGTAGGTCATGGTCAGCTAATCTACAGTATG | 3.94 | 3.15 | 0.527 | 2.3 | 0.0201 | 4.05 | 4.22 | 4.12 | 1.32 | 3.01 | 4.25 | 5.18 | 0.295 | 0.552 | 1.94 | 2.02 | -0.0799 | 2.83 | 0.611 | 3.81
TGAATGAGGTTATAAGATCAGGTAACGTTGCAAA | 1.34 | 1.33 | -0.261 | 1.28 | 0.248 | 2.76 | 1.42 | 1.99 | 1.02 | 1.46 | 1.19 | 1.74 | 0.858 | 0.555 | 0.252 | 0.996 | 0.0498 | 1.59 | 0.49 | 1.12
CGTCAAAGTTCAACTAAGGTAATGTAAAGCACGC | 7.02 | 6.36 | 3.99 | 4.15 | 2.17 | 5.15 | 5 | 5.65 | 2.56 | 4.42 | 0.526 | 2.28 | 0.986 | 1.3 | 3.39 | 5.58 | 3.59 | 4.17 | 1.99 | 5.18
ATATGTAGGTTACATCCGGTTCATTCAGGCTATG | 1 | 4.13 | 1.07 | 2.07 | 0.614 | 3.53 | 5.17 | 4.39 | 2.2 | 3.81 | 7.75 | 7.32 | 3.76 | 2.01 | 1.08 | 3.66 | 5.68 | 1.55 | 0.415 | 1.22
ATCTCTAGGTAACCAAGTTCAATGAATGCCGAAC | 0.814 | 1.63 | 1.7 | 1.34 | 1.25 | 1.76 | 1.26 | 1.15 | 0.497 | 0.824 | 3.3 | 3.19 | 0.675 | 1.22 | 1.22 | 2.72 | 3.6 | 1.33 | 1.18 | 1.43
TCCATTAGTTGAAGGGCAACCGACGAGTCCGTTT | 1.27 | 1.35 | 0.397 | 1.23 | 0.255 | 1.18 | 0.134 | 2.23 | 3.64 | 3.02 | 2.37 | 0.637 | 0.0905 | 0.783 | 1.13 | 1.16 | 0.683 | 0.989 | 0.466 | 1.86
CCTACTGGGCCACGAAAGGTCATTGCTTCAGTGA | 3.92 | 5.22 | 5.24 | 4.45 | 0.134 | 4.62 | 4.49 | 4.91 | 2.15 | 4.17 | 5.37 | 5.7 | 1.88 | 1.06 | 3.27 | 5.56 | 2.05 | 5.35 | 1.56 | 3.94
